# From ChEMBL document CHEMBL1201862, “PubChem BioAssay data set” (2004)
# The campaign covered roughly 400,000 compounds. About 2,100 (0.53%) were called active. Another 14% or so got no clear call; they are omitted. The rule behind the calls is not given here. The full list was thinned out, with actives kept by preference.
# Biological target: Ataxin-2 (Homo sapiens) (UniProt Q99700)
# Assay: qHTS for Inhibitors of ATXN expression.
# Format: functional
# Chain of Ataxin-2 (Homo sapiens) (Q99700 whole entry): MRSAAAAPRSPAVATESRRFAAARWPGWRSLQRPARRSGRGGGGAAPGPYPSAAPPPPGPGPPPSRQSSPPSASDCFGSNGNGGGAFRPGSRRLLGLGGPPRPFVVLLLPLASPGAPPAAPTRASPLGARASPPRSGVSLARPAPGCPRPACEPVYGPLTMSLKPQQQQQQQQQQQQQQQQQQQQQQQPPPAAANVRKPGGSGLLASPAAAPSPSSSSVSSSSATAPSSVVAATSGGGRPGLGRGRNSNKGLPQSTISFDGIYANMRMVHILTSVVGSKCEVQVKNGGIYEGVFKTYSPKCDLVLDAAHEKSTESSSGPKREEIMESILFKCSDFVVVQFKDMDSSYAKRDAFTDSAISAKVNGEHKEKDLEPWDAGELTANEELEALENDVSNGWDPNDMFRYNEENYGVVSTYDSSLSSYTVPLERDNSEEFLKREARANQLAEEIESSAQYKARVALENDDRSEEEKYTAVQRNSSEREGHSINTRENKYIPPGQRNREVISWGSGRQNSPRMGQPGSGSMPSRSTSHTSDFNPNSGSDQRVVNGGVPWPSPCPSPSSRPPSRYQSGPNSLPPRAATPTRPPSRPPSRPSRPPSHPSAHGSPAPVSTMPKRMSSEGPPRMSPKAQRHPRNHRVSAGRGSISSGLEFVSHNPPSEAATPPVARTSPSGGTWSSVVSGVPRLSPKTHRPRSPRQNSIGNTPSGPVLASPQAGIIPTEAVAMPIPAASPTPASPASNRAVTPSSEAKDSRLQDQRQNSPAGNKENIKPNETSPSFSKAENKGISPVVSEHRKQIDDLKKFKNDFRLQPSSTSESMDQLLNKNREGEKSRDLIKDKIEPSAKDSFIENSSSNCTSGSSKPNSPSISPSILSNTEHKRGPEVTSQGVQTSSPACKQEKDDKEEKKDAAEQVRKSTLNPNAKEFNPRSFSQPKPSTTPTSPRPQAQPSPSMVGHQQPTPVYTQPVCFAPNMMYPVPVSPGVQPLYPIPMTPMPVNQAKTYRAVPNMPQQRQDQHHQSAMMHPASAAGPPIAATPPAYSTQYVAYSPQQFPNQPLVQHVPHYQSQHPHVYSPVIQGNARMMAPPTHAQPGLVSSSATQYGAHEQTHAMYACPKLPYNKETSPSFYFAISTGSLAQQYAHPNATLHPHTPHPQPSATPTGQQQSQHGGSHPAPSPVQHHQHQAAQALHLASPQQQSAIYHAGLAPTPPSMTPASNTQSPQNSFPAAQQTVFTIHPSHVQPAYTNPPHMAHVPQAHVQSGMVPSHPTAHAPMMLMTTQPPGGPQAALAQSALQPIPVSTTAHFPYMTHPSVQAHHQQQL
row,Compound,Potency
1,Nc1nc(Br)c2ccccc2c1-c1ccccc1,inactive
2,CCCCOc1ccc(C(=O)NCCc2ccccc2)cc1,inactive
3,CC(C)(C)c1ccc(OCC(=O)NNC(=O)Nc2ccccc2)cc1,inactive
4,O=C(C#Cc1ccccc1)c1cccc([N+](=O)[O-])c1,17.8 µM (active)
5,CCc1noc(C)c1C(=O)N1CCN(c2cccc(Cl)c2)CC1,inactive
6,COc1ccc(C(=O)NCCNc2nc3ccc(C)cc3cc2C#N)cc1OC,inactive
7,O=C(NC1CC1)c1cccc2c1C(=O)c1ccc(N3CCC(Cc4ccccc4)CC3)cc1S2(=O)=O,inactive
8,Cc1ccc(N=C(S)NCCc2c[nH]c3ccccc23)c(C)c1,inactive
9,CCCS(=O)(=O)c1c(S(=O)(=O)CCC)c2cc(-c3ccncc3)ccn2c1C(=O)OC,inactive
10,COc1ccc2sc(-c3ccc(N(C)C)cc3)c(C#CC(C)(C)O)c2c1,inactive
11,Cc1cccc(NC(=O)CSc2nc3ccc(NC(=O)c4ccccc4)cc3s2)c1,39.8 µM (active)
12,CC(=O)Nc1nn(C)c2nc3ccc(C)cc3cc12,inactive
13,Cc1cc2c(cc1C)N(C(=O)CCl)CCN2C(=O)CCl,35.5 µM (active)
14,N#C/C(=C/c1ccc(F)cc1)c1nnc(NC(=O)c2ccccc2)s1,inactive
15,CC1(C)CC(NC(=O)c2sc3cc(Cl)ccc3c2Cl)CC(C)(C)N1,inactive
16,COc1ccc2c(CNCCc3cccs3)c(C(=O)O)n(Cc3cccc(F)c3)c2c1,35.5 µM (active)
17,CS(=O)(=O)N(Cc1ccccc1)c1ccc(C(=O)Nc2cccc(Cl)c2)cc1,17.8 µM (active)
18,CCN(CC)Cc1c(O)c(Cl)cc2c(C)c(C)c(=O)oc12,inactive
19,COc1ccc(C2c3ccc4ccccc4c3Oc3ncn(CCCO)c(=N)c32)cc1 (stereo not given),35.5 µM (active)
20,O=c1c2c(-c3ccccc3)csc2nc2c3ccccc3c(NCCN3CCOCC3)nn12,inactive
21,CCOC(=O)C1=C(COc2ccccc2)NC(=O)NC1c1ccc2ccccc2c1 (stereo not given),35.5 µM (active)
22,Cc1ccc2nc(-c3ccc(NS(=O)(=O)c4ccc(F)cc4)cc3)sc2c1,inactive

row,Compound,Potency
1,CCN(CC)C(=O)COc1ccc(/C=C(\C#N)S(=O)(=O)c2ccccc2)cc1OC,inactive
2,O=C1CSC(N/N=C/c2ccncc2)=N1,inactive
3,Nc1c(N(CCC2=CCCCC2)C(=O)COc2ccc(F)cc2)c(=O)[nH]c(=O)n1Cc1ccccc1,39.8 µM (active)
4,O=C(CN(CCc1ccccc1)C(=O)c1csnn1)NCc1ccc(F)cc1,inactive
5,Cc1ccnc2nc(C(=O)Nc3nnc(-c4ccccc4)o3)nn12,inactive
6,C/C(=N\NC(=O)C1COc2ccccc2O1)c1ccc(N2CCOCC2)cc1 (stereo not given),inactive
7,COc1cc(C(CC(=O)Nc2ccc(Cl)cn2)N2Cc3ccccc3C2=O)cc(OC)c1OC (stereo not given),inactive
8,O=C(c1ccco1)N1CCN(c2c(O)nc3ccc(Cl)cc3c2-c2ccccc2)CC1,28.2 µM (active)
9,Cc1ccc(NC2=C(Cl)C(=O)c3ccccc3C2=O)cc1,28.2 µM (active)
10,COc1ccc(CNc2oc(/C=C/c3cccc(OC)c3)nc2C#N)cc1,inactive
11,Cc1ccc(/C=C2\CCC3=C2OC(N)=C(C#N)C3c2ccc(C)cc2)cc1 (stereo not given),inactive
12,C=CCNC(=O)/C(C#N)=C/c1c(N2CCN(c3cccc(Cl)c3)CC2)nc2c(C)cccn2c1=O,inactive
13,Oc1ccccc1N=Nc1nc(-c2ccccc2)c(-c2ccccc2)[nH]1,20 µM (active)
14,O=S(=O)(NCC(Nc1ccc(Cl)cc1)c1ccccc1)c1ccccc1 (stereo not given),22.4 µM (active)
15,Cc1ccc(NC(=O)Cn2ncc(Cl)c(Cl)c2=O)cc1S(=O)(=O)N1CCCCC1,31.6 µM (active)
16,C[C@H](CO)N1C[C@H](C)[C@@H](CN(C)C(=O)Nc2ccc(C(F)(F)F)cc2)Oc2c(NC(=O)Nc3ccccc3)cccc2C1=O,25.1 µM (active)
17,CSc1ccc(/C=C/c2ccc3cccc(O)c3n2)cc1,inactive
18,CC(C)C(NC(=O)c1c(F)cccc1F)C(=O)NCCc1ccc(S(N)(=O)=O)cc1 (stereo not given),inactive
19,CC(C)c1ccc(/C=C(/C#N)c2nnc(NC(=O)c3ccccc3)s2)cc1,inactive
20,O=C1c2ccccc2-c2ccc(C(=O)N3CCCCC3)cc21,inactive
21,Cc1cccc(OCC(O)Cn2c(=N)n(CCN3CCCCC3)c3ccccc32)c1 (stereo not given),39.8 µM (active)
22,COc1cccc(C(=O)Oc2c(Br)cc(Br)cc2/C=N/NC(=O)c2cc(C)[nH]n2)c1,inactive

row,Compound,Potency
1,COc1ccccc1-c1c(C#N)c(N)nc2c1CCC2,inactive
2,Clc1ccc(-c2cn3nc4c(nc3n2)CCCC4)cc1,inactive
3,COc1ccc(-c2sc3cc4c(cc3c2C#CC2(N)CCCCC2)OCO4)cc1,39.8 µM (active)
4,Nc1nnn(CC(=O)N/N=C/c2ccncc2)n1,inactive
5,CCOC(=O)COc1ccc2c(C#N)c3ccccn3c2c1,inactive
6,O=C1c2[nH]nc(-c3ccc(F)cc3)c2C(c2ccccc2F)N1c1ccccc1 (stereo not given),22.4 µM (active)
7,CCSc1nnc(-c2sc3nnc(-c4ccccc4)c(-c4ccccc4)c3c2N)o1,inactive
8,CN(Cc1ccccc1)C(=O)c1ccc(CSc2nc3cccnc3n2Cc2ccccc2F)cc1,20 µM (active)
9,COc1ccccc1Nc1nc(Cl)c(C=O)s1,inactive
10,CCN(CC)C(=O)Cn1cc(C(=O)C(=O)N2CC=C(c3ccccc3)CC2)c2ccccc21,inactive
11,CCN(CCNC(=O)C1CCC(=O)N1Cc1ccc(C)cc1)c1ccccc1 (stereo not given),inactive
12,N=C1C=CC(=C(c2ccc(N)cc2)c2ccc(N)cc2)C=C1,28.2 µM (active)
13,OC[C@@H]1[C@@H](c2ccccc2)C(c2ccc(F)cc2)=NN1c1ccccc1,inactive
14,COc1ccc(NC(=O)N(C)[C@H]2C[C@H]3c4[nH]c5ccc(-c6cccc(C)c6)cc5c4CCN3C[C@H]2[C@H](C)O)cc1,39.8 µM (active)
15,O=C(O)c1cc2cccc(S(=O)(=O)N3CCCCC3)c2cc1O,inactive
16,Cc1ccc(S(=O)(=O)c2ccc([N+](=O)[O-])cn2)cc1,39.8 µM (active)
17,COc1ccc(CC(N)c2csc(NC(=O)Nc3ccccc3C(C)(C)C)n2)cc1 (stereo not given),39.8 µM (active)
18,COc1ccc2c(Cl)c(C(=O)NN3CCN(C)CC3)sc2c1,inactive
19,COc1c(CC=C(C)C)c(O)cc2oc(=O)c3c4ccc(O)cc4oc3c12,inactive
20,Cc1cc(NC(=S)NC(=O)c2ccccc2)ccc1-c1cc2ccccc2oc1=O,17.8 µM (active)
21,CCOc1ccccc1C1C(C(=O)OC)=CN(C)C=C1C(=O)OC,inactive
